In PubChem BioAssay (NCI):
The panel holds about 83,000 compounds, 20% with a hit somewhere; the sample as a whole holds those more often.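 A percent growth of 40 corresponds to 60% growth inhibition; 0 means no net growth; -100 means all cells died. Active threshold: below 10.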 Unmarked numbers belong to inactive results. Active and inactive are the calls of the source.

Assays:
Assay in all cases: NCI-60 one-dose screen, 48 h (100 = growth as untreated, 0 = no growth, -100 = all killed)
Details in all cases: 10 µM unless noted
DU-145 prostate = tested on: DU-145 prostate
K-562 leukemia = tested on: K-562 leukemia
MALME-3M melanoma = tested on: MALME-3M melanoma
MDA-MB-231 breast = tested on: MDA-MB-231 breast
RXF 393 renal = tested on: RXF 393 renal
SF-268 CNS = tested on: SF-268 CNS
SF-295 CNS = tested on: SF-295 CNS
SF-539 CNS = tested on: SF-539 CNS
UACC-257 melanoma = tested on: UACC-257 melanoma
M14 melanoma = tested on: M14 melanoma
HCT-15 colon = tested on: HCT-15 colon
HT29 colon = tested on: HT29 colon
SNB-75 CNS = tested on: SNB-75 CNS
SNB-19 CNS = tested on: SNB-19 CNS
U251 CNS = tested on: U251 CNS
PC-3 prostate = tested on: PC-3 prostate
SK-MEL-5 melanoma = tested on: SK-MEL-5 melanoma
UACC-62 melanoma = tested on: UACC-62 melanoma
LOX IMVI melanoma = tested on: LOX IMVI melanoma
SK-MEL-28 melanoma = tested on: SK-MEL-28 melanoma

| SMILES | growth (DU-145 prostate) | growth (K-562 leukemia) | growth (MALME-3M melanoma) | growth (MDA-MB-231 breast) | growth (RXF 393 renal) | growth (SF-268 CNS) | growth (SF-295 CNS) | growth (SF-539 CNS) | growth (UACC-257 melanoma) | growth (M14 melanoma) | growth (HCT-15 colon) | growth (HT29 colon) | growth (SNB-75 CNS) | growth (SNB-19 CNS) | growth (U251 CNS) | growth (PC-3 prostate) | growth (SK-MEL-5 melanoma) | growth (UACC-62 melanoma) | growth (LOX IMVI melanoma) | growth (SK-MEL-28 melanoma) |
| --- | --- | --- | --- | --- | --- | --- | --- | --- | --- | --- | --- | --- | --- | --- | --- | --- | --- | --- | --- | --- |
| COc1ccc2c(c1)c(/C(O)=C1\COC(=O)C1=O)cn2Cc1ccc(F)cc1 | 139% | 86.6% | 106% | 94.1% | 104% | 103% | 93.3% | 102% | 95.8% | 116% | 87.8% | 115% | 104% | 100% | 101% | 89.7% | 97.9% | 88.9% | 100% | 105% |
| Cc1cc(Nc2ccc(C(=O)N3CCCC3)cc2)nc(NCCCNc2ccnc3cc(Cl)ccc23)n1 | 91.5% | 33.9% | 54.8% | 48.3% | 101% | 67.8% | 103% | 65% | 105% | 82.5% | 102% | 68.9% | 91.2% | 84.1% | 53.5% | 93.3% | 92.3% | 86.8% | -67.1% (active) | 92.1% |
| CCCCNc1nnc2n(Cc3ccccc3)c(=O)c3c4c(sc3n12)CCCC4 | 38.3% | 41.2% | 40.3% | 54.9% | 63.2% | 63.6% | 48.4% | 47.1% | 54.1% | 56.3% | 30.5% | 24.8% | 66.4% | 56.5% | 48.5% | 42.7% | 27.7% | 32.5% | 30.2% | 60.7% |
| O=C1/C(=C/c2ccccn2)NC(=S)N1c1ccccc1Cl | 54.1% | 39.7% | 67.7% | 36.4% | -7.86% (active) | 83.5% | 55.9% | 67.3% | 74.5% | 42.3% | 38.2% | 71.1% | 82% | 58.6% | 34.6% | 52.2% | 57.9% | 66.7% | 12.1% | 74% |
| CCNC(=O)Oc1ccc(/C(=C(/CC)Cc2ccccc2)c2ccc(OCCN3CCCC3)cc2)cc1 | 104% | 64.7% | 107% | 80.1% | 94.6% | 92.9% | 102% | 97.2% | 90.1% | 93.1% | 73.1% | 98.6% | 85.5% | 93.4% | 91.7% | 75% | 91.7% | 98.3% | 91.4% | 99% |
| CC1(C)CC(=O)c2c(nn(-c3ccc(Br)cc3)c2-c2cn(-c3ccccc3)nc2-c2cccnc2)C1 | 111% | 84.4% | 101% | 89.7% | 96.1% | 97.8% | 92.1% | 105% | 111% | 98.6% | 94.9% | 98.1% | 84.3% | 92.5% | 91.7% | 71.7% | 97.2% | 76.7% | 85.5% | 113% |
| O=C1/C(=C/c2ccc(F)cc2)CN(C(=O)C(Cl)Cl)C/C1=C\c1ccc(F)cc1 | -96.5% (active) | -6.01% (active) | -34.9% (active) | -39.8% (active) | -91.8% (active) | -30.9% (active) | -75.9% (active) | -97% (active) | -43.3% (active) | -68.5% (active) | -57.9% (active) | -24.7% (active) | -61.2% (active) | -87% (active) | -95.5% (active) | -74.3% (active) | -64.9% (active) | -61.1% (active) | -90.2% (active) | -72.1% (active) |
| Oc1c(CN2CCOCC2)cc(COCc2ccccc2)c2cccnc12 | 38% | 14.8% | 21.2% | 43.1% | 58.5% | 23.7% | 30.8% | 4.65% (active) | -9.19% (active) | 12% | 20.5% | 88.2% | 49.5% | 35.7% | 11% | 31.4% | -12.3% (active) | -25.7% (active) | 12.5% | 36.3% |
| CNCc1cccc2c1OCCOCCOCCNS(=O)(=O)c1ccc(cc1)-c1cnc(N)c(n1)C(=O)N2 | 21.1% | 9.35% (active) | 29.9% | 30.4% | -11.5% (active) | 35.7% | 70.3% | 7.45% (active) | 61.3% | 26% | 89.8% | 12.4% | 65.4% | 18.2% | 14.1% | 20.1% | 77% | 23.2% | 2.85% (active) | 51% |
| COc1cc(C(=O)c2c(-c3ccccc3)oc3c(OC)cccc23)cc(OC)c1OC | 6.56% (active) | 12.3% | 42.2% | -0.456% (active) | -3.42% (active) | 30.1% | 2.79% (active) | -26.1% (active) | 71.1% | 3.87% (active) | 5.88% (active) | 8.2% (active) | 7.41% (active) | 25% | 14.2% | 17.2% | -42.3% (active) | 30.2% | 12.2% | 59.9% |
| Cc1ccc(S(=O)(=O)OCCCOS(=O)(=O)c2ccc(C)cc2)cc1 | 95% | 65.9% | 100% | 110% | 107% | 101% | 107% | 122% | 81.1% | 98% | 106% | 102% | 99.7% | 97.9% | 96.4% | 89.3% | 116% | 103% | 108% | 109% |
| CN1CCN(CCOc2ccc(-c3cnc4c(-c5ccc(F)cc5)cnn4c3)cc2)CC1 | 42.2% | -6.74% (active) | 53.5% | 55.1% | 48.8% | 56.9% | 81% | 49.5% | 28.4% | -29.8% (active) | -15.8% (active) | 1.11% (active) | 68% | 82% | 38.2% | 47.5% | 61.2% | 50.7% | -78.5% (active) | 79.4% |
| CC(C)(C)n1cc(-c2ccnc(NCCCNS(=O)(=O)c3cccc4ccccc34)c2)c(-c2cccc(F)c2)n1 | 89.4% | 30.8% | 113% | 80.6% | 76.8% | 85.2% | 63.9% | 72.4% | 94.4% | 73.3% | 44.6% | 27.6% | 67.2% | 86.3% | 65% | 55.8% | 74.5% | 80.5% | 54.7% | 99.9% |
| Cc1c(CC(=S)N2CCOCC2)nnn1-c1cccc(C(F)(F)F)c1 | 111% | 100% | 104% | 107% | 108% | 97.7% | 109% | 95.1% | 105% | 100% | 104% | 101% | 92.3% | 106% | 95.4% | 99% | 99.8% | 101% | 98.2% | 113% |
| COc1ccc(C(=O)N2c3ccccc3Sc3ccccc32)c(C(F)(F)F)c1 | 14.2% | -7.9% (active) | 59.7% | 23.9% | 15.4% | 35.2% | 5.14% (active) | -10.1% (active) | 61.5% | 2.2% (active) | 18% | 3.4% (active) | 29.3% | 30.8% | 19% | 15.5% | 5.29% (active) | 31.6% | 16.7% | 52% |
| COc1cc(/C=C/C(=O)/C=C(O)/C=C/c2ccc(OC(=O)C34CC5CC(CC(C5)C3)C4)c(OC)c2)ccc1OC(=O)C12CC3CC(CC(C3)C1)C2 | 113% | 106% | 97% | 103% | 106% | 95.6% | 99.2% | 95.2% | 112% | 102% | 99.3% | 104% | 90% | 101% | 104% | 101% | 105% | 98.8% | 95.3% | 100% |
